The source of these data is publication PMC13541613, “GHT-SELEX demonstrates unexpectedly high intrinsic sequence specificity and complex DNA binding of many human transcription factors”.

Sequence of ZNF721 full-length (Q8TF20 other isoform, or with tags, fused parts or gaps): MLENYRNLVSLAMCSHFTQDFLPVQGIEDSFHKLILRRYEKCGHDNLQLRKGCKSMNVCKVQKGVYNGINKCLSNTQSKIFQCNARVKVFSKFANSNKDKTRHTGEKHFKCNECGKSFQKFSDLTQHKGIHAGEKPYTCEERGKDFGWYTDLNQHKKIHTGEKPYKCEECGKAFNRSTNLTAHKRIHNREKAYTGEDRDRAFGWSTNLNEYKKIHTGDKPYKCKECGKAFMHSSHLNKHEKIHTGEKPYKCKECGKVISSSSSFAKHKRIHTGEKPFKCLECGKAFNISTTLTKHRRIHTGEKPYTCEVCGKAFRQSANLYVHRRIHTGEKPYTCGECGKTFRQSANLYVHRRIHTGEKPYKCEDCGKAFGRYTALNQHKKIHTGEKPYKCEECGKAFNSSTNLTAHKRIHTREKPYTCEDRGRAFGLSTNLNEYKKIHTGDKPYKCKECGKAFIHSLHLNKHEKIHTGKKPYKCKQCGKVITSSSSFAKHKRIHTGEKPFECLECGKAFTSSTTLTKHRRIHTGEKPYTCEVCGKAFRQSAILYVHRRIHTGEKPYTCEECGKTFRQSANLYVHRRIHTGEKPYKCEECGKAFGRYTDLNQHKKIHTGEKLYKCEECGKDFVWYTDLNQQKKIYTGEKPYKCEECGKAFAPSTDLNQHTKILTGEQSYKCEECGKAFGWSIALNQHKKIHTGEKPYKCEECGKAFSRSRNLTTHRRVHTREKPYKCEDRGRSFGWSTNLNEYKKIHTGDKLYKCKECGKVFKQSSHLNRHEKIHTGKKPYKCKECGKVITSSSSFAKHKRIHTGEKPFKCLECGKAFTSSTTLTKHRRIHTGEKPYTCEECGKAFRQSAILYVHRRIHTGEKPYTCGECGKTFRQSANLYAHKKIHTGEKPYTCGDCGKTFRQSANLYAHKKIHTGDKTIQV

The test addresses ZNF721 full-length (Homo sapiens, UniProt Q8TF20-2 1-923). Description: HT-SELEX; 20 mM HEPES pH 7, 140 mM KCl, 5 mM NaCl, 1 mM K2HPO4, 2 mM MgSO4, 100 uM EGTA, ZnSO4, 0.1% Tween20; room temperature, 1 h; high values mean tight binding. The note with it: protein: ivt; tags: eGFP (N-terminal); dsDNA, one strand shown. The method in brief: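 Full-length or DNA-binding-domain forms of a tagged transcription factor were produced in HEK293 lysate or cell-free extract and immobilised on beads. Incubation with a randomized 40-base DNA library ran for 1 h at room temperature in HEPES/KCl low-stringency buffer with Tween20, after which bound DNA was washed, heat-eluted, PCR-amplified over successive cycles and Illumina-sequenced. Binding strength is given as the relative k-mer count in selected reads, higher for tighter binding.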
Sequence CCCCTACCCC yielded a binding signal of 0.199 relative 10-mer count.

Turning to AAAAAAAAGA, the binding signal came out at 0.116 relative 10-mer count.

For CTCCCACCCC, the binding signal amounted to 0.224 relative 10-mer count.

On to CCCCCCCCTC, for which the binding signal came to 0.167 relative 10-mer count.

CCACCCACAC yielded a binding signal of 0.152 relative 10-mer count.

CTCCCCCCGC returned a binding signal of 0.114 relative 10-mer count.

For the sequence CCCCCTCCAC, the binding signal is 0.179 relative 10-mer count.

For CCCTCACCAC, the binding signal amounted to 0.104 relative 10-mer count.

In turn, CCGCCCCCGC yielded a binding signal of 0.127 relative 10-mer count.

In the case of CCGTCCCACC, the binding signal is 0.123 relative 10-mer count.

As to AAAAGGCATA, the binding signal is 0.133 relative 10-mer count.

In the case of AAAGAAGCTA, the binding signal was found to be 0.132 relative 10-mer count.

The sequence GCTTTTTTCC yielded a binding signal of 0.267 relative 10-mer count.

On to AGGGGGGCGG, for which the binding signal worked out at 0.108 relative 10-mer count.

As for ACCCCACCAC, the binding signal is 0.199 relative 10-mer count.

Regarding TCCCCCACCA, the binding signal was determined as 0.114 relative 10-mer count.

CACCCCGACC showed a binding signal of 0.113 relative 10-mer count.

For CCCCCGCCGC, the binding signal came out at 0.128 relative 10-mer count.

CCCCCACCCA had a binding signal of 0.256 relative 10-mer count.

In turn, CCCACGCCCC gave a binding signal of 0.233 relative 10-mer count.

In turn, AGCTTTTTTC registered a binding signal of 0.449 relative 10-mer count.

In the case of GAAAAAAACA, the binding signal is 0.2 relative 10-mer count.

ATGGGGTGGG returned a binding signal of 0.125 relative 10-mer count.

As for ACCCCCACAC, the binding signal was found to be 0.108 relative 10-mer count.

ACCCCCCACC displayed a binding signal of 0.257 relative 10-mer count.

The sequence GCACCCCCAC gave a binding signal of 0.107 relative 10-mer count.

Consider CACCGCCCCC, for which the binding signal amounted to 0.171 relative 10-mer count.

In turn, AAAAGCAGTA had a binding signal of 0.17 relative 10-mer count.

In turn, CCCACCCGAC returned a binding signal of 0.114 relative 10-mer count.

Consider CTTCATACAC, for which the binding signal is 0.291 relative 10-mer count.

The sequence CCTCCCCTCC returned a binding signal of 0.155 relative 10-mer count.

With CTCCCCTCCC, the binding signal was 0.135 relative 10-mer count.

In turn, AAAGAAGCGT showed a binding signal of 0.12 relative 10-mer count.

For the sequence ACCCACCCCA, the binding signal amounted to 0.167 relative 10-mer count.

For the sequence CCTACCACCC, the binding signal came out at 0.111 relative 10-mer count.

Sequence ACCCCGCCCC gave a binding signal of 0.188 relative 10-mer count.

The sequence CCTCCCACCA had a binding signal of 0.115 relative 10-mer count.

Consider CCGCCCCCCC, for which the binding signal amounted to 0.197 relative 10-mer count.

For CGACCCCCCC, the binding signal was determined as 0.113 relative 10-mer count.

In turn, CCACCCCTAC came in with a binding signal of 0.112 relative 10-mer count.
